Source: PubChem BioAssay (NCATS)
Several values for one entry are separate records, joined by “and”; a condition that tells them apart may be missing. Equal entries are not always repeated. Inconclusive results are not listed. Activity calls are given as the source filed them. Unless noted, the call rests on the fitted dose curve; in most records, active means well fitted curve in the direction sought with a large enough effect; inconclusive means small, poorly fitted or top-dose-only effect, or another doubt; inactive means no such curve, though single readings can be large; an effect the other way counts as inactive or inconclusive.

Legend:
[1] = biological target: Cellular tumor antigen p53 (Homo sapiens) (UniProt P04637); assay: Primary qHTS for small molecule compounds that upregulate eGFP-tagged delta133p53alpha (in N-terminal) cells. (AID 2060322); details: NCI-H358 eGFP-delta133p53alpha fluorescence, 24 h; activation: stronger effect = higher value;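 further: series mostly up to about 56 µM; 0% = DMSO vehicle and 100% = reference activator; nearly all actives have a fitted effect of over 75% in size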
Cellular tumor antigen p53 (Homo sapiens), sequence (P04637 whole entry, looked up): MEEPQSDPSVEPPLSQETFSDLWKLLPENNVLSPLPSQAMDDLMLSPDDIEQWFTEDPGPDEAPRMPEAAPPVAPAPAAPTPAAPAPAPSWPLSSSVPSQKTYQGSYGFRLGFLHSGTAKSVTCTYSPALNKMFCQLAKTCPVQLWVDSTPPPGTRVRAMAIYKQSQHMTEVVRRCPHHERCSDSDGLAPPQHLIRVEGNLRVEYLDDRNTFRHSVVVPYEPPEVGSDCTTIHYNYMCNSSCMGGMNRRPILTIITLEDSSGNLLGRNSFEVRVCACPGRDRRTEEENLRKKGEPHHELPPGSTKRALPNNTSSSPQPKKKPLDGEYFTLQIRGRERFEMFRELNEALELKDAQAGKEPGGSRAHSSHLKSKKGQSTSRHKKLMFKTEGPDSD
Summary of the method: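 NCI-H358 cells pre-induced 24 h with 10 ng/ml doxycycline to express N-terminal eGFP-delta133p53alpha, then dosed 24 h at 37C without doxycycline; fixed, Hoechst-stained, GFP intensity by laser scanning cytometry, normalized to DMSO (0%) and 57.5 uM 5-azacytidine (100%).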

[2] = biological target: Cellular tumor antigen p53 (Homo sapiens) (UniProt P04637); assay: Primary qHTS for small molecule compounds that upregulate eGFP-tagged delta133p53alpha (in C-terminal) cells. (AID 2060324);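 further: 0% = DMSO wells and 100% = 57.5 µM 5-azacytidine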
Summary of the method: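 In this qHTS, GFP-tagged delta133p53alpha levels are measured in fixed NCI-H358 cells after 24 h compound exposure at 37 °C. The cells are pre-induced with 100 ng/ml doxycycline, and signal is normalized to DMSO-treated wells as 0%.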

[3] = biological target: Aldehyde dehydrogenase, mitochondrial (Homo sapiens) (UniProt P05091); assay: qHTS for Inhibitors of the Aldehyde Dehydrogenase Family (ALDH2) Validation screens (AID 2061302; active means well fitted inhibition curve with a large enough effect; title and protocol of this record describe different tests;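 further: plate controls were DMSO vehicle for no effect and maximal DPI positive control response for full effect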)
[4] = biological target: Retinaldehyde dehydrogenase 3 (Homo sapiens) (UniProt P47895); assay: qHTS for Inhibitors of the Aldehyde Dehydrogenase Family (ALDH1A3) Validation screen (AID 2061312); further: on the % scale 0 is the no-effect control and ±100 the full control effect; nearly all actives have a fitted effect of over 45% in size
[5] = BET inhibitor-based combinations targeting novel dependencies in MECOM-rearranged (r) AML: SET-2 cell line (AID 2202231); details: SET-2 AML cells viability, CellTiter-Glo luminescence, 48 h; viability: stronger effect = lower value, series mostly up to about 46 µM;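 further: plate controls were DMSO treated cells for no effect and wells without cells for full effect; nearly all actives have a fitted effect of over 35% in size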
Summary of the method: (§1)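 500 cells/well; 11-pt dose curve; 48 h, standard incubator; CellTiter-Glo luminescence after 15 min RT; DMSO/empty-well normalization; AUC plus Z-AUC (mean-centered within each line).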

[6] = BET inhibitor-based combinations targeting novel dependencies in MECOM-rearranged (r) AML: OCI-AML3 cell line (AID 2202232); details: Potency: OCI-AML3 viability;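 further: series mostly up to about 46 µM; plate controls were DMSO vehicle wells for no effect and wells without cells for full effect; nearly all actives have a fitted effect of over 35% in size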
Summary of the method: as §1

[7] = BET inhibitor-based combinations targeting novel dependencies in MECOM-rearranged (r) AML: MV-4-11 cell line (AID 2202233);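 further: plate controls were DMSO for no effect and blank wells for full effect; nearly all actives have a fitted effect of over 45% in size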
Summary of the method: (§2)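 Cells were plated at 500 per well and exposed to each drug across an 11-point dose range for 48 hr at standard incubator conditions. Viability was read by CellTiter-Glo luminescence, and activity was expressed as AUC and per-cell-line Z-transformed AUC.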

[8] = BET inhibitor-based combinations targeting novel dependencies in MECOM-rearranged (r) AML: HNT-34 cell line (AID 2202234);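 further: plate controls were vehicle wells for no effect and cell-free wells for full effect; nearly all actives have a fitted effect of over 35% in size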
Summary of the method: as §2

[9] = BET inhibitor-based combinations targeting novel dependencies in MECOM-rearranged (r) AML: UCSD-AML1 cell line (AID 2202235);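 further: series mostly up to about 46 µM; plate controls were DMSO vehicle wells for no effect and blank wells for full effect; nearly all actives have a fitted effect of over 40% in size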
Summary of the method: as §2

[10] = BET inhibitor-based combinations targeting novel dependencies in MECOM-rearranged (r) AML: AML-191 cell line (AID 2202236;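 further: plate controls were vehicle wells for no effect and wells without cells for full effect; nearly all actives have a fitted effect of over 35% in size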)
Summary of the method: as §1

[11] = BET inhibitor-based combinations targeting novel dependencies in MECOM-rearranged (r) AML: AML-194 cell line (AID 2202237;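 further: plate controls were vehicle wells for no effect and wells without cells for full effect; nearly all actives have a fitted effect of over 40% in size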)
Summary of the method: as §1

O=C(NCCN1CCOCC1)c1ccc(Cl)cc1
inactive: activation [1] -2.82% and -8.35% | Potency [2] | Potency [3] | Potency [4]

N=S(=O)(O)Cc1noc2ccccc12
inactive: activation [1] -35.5% | Potency [2] | Potency [3] | Potency [4]

CN1[C@@H](CC(=O)c2ccccc2)CCC[C@H]1C[C@H](O)c1ccccc1
inactive: activation [1] 1.49% | Potency [2] | Potency [3] | Potency [4]

CC[C@H](NC(=O)c1c(C)c(-c2ccccc2)nc2ccccc12)c1ccccc1
inactive: activation [1] -16.3% | Potency [2] | Potency [3] | Potency [4]

Cc1cc(NC(=O)Nc2ccc3c(ccn3C)c2)sn1
inactive: activation [1] 51% | Potency [2] | Potency [3] | Potency [4]

O=C(c1ccc(OCCCc2cnc[nH]2)cc1)C1CC1
inactive: activation [1] 6.88% | Potency [2] | Potency [3] | Potency [4]

OC[C@H]1NC[C@@H](O)[C@@H]1O
inactive: activation [1] 4.88% | Potency [2] | Potency [3] | Potency [4]

CN1C(=O)CC[C@H]1c1cccnc1
inactive: activation [1] -11.7% and 28% | Potency [2] | Potency [3] | Potency [4]

C[C@@H](CN1CCC(Cc2ccccc2)CC1)[C@@H](O)c1ccc(O)cc1
inactive: activation [1] -9.23% | Potency [2] | Potency [3] | Potency [4]

Cn1c(=O)c2c(nc(/C=C/c3cccc(Cl)c3)n2C)n(C)c1=O
inactive: activation [1] -0.199% | Potency [2] | Potency [3] | Potency [4]

CN1C2CCC1CC(OC(c1ccccc1)c1ccccc1)C2 (stereo unspecified)
inactive: activation [1] -19.6% | Potency [2] | Potency [3] | Potency [4]

CCN(CC)CCCCCCCCOC(=O)c1cc(OC)c(OC)c(OC)c1
inactive: activation [1] -40.3% | Potency [2] | Potency [3] | Potency [4]

CC1OC1P(=O)(O)O (stereo unspecified)
inactive: activation [1] 13.6% | Potency [2] | Potency [3] | Potency [4]

COc1cc(C(O)C(=O)O)ccc1O (stereo unspecified)
inactive: activation [1] -11.9% | Potency [2] | Potency [3] | Potency [4]

CC(C)NCC(O)c1ccc(NS(C)(=O)=O)cc1 (stereo unspecified)
inactive: activation [1] -72.6% | Potency [2] | Potency [3] | Potency [4] | viability [5] 116% | Potency [6] | Potency [7] | Potency [8] | Potency [9]

NCCS(=O)(=O)O
inactive: activation [1] -4.87% and 12% | Potency [2] | Potency [3] | Potency [4] | viability [5] 125% | Potency [6] | Potency [7] | Potency [9] | Potency [10] | Potency [11]

COc1ccc(C2CNC(=O)C2)cc1OC1CCCC1 (stereo unspecified)
inactive: activation [1] 8.47% and 29.3% | Potency [2] | Potency [3] | Potency [4] | viability [5] 119% | Potency [6] | Potency [7] | Potency [8] | Potency [9] | Potency [10] | Potency [11]
